Compound activity deposited in PubChem by several laboratories.
In the library only some 9.6% were active in any assay of this set; here they are far more common.
Insulin prom inh – inhibitors of insulin promoter-driven GFP, primary screen, imaging, TRM-6 cells (human fetal islet line), eGFP reporter, cell count | 130,000 compounds, 0.9% hits | inhibition, % at 2 µM | AID 1273, 2008 | reporter expression induced with tamoxifen;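 active = inhibition above the mean plus 3 SD, with well images judged a real hit on visual review, cut at about 60% in these data, passing the limit was not always enough; inconclusive = inhibition over the cutoff but images rejected on review; inactive = inhibition not above the cutoff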
PTEN del growth – growth suppression of PTEN-null HCT116, primary screen, cell-based, CellTiter-Glo; HCT116 PTEN-null viability, 60 h; hits give low values; AID 827, 2007; viability, % at 10 µM; 140,000 compounds, 1.2% hits;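 active = viability at or below a set limit, 4 SD under the median of all tested compounds, cut at about 3.7% in these data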;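 note: PTEN knockout HCT116 line with beta catenin targeted HCT116 as companion control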
Autophagy mod – autophagy modulators in MEF cells, primary screen, imaging, high-content, MEF GFP-LC3 | MEF GFP-LC3 puncta imaging; test concentration mostly 10 µM | calls only at 10 µM (by protocol) | 190,000 compounds, 0.98% hits | AID 463193, 2010;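 active = percentage of spot-positive cells more than 3 SD above its plate mean, without a fluorescence outlier flag or 80% toxicity; inconclusive = no clear call, values can overlap the other calls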;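 note: spot-positive cell cutoff set from DMSO-treated cells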
HCT116 bCat-KO – primary screen for growth suppressors in beta-catenin knockout HCT116 cells (colon tumor, human) | HCT116 beta-catenin knockout viability, CellTiter-Glo, 60 h; hits give low values | 140,000 compounds, 1.5% hits | viability, % at 10 µM;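 active = viability at or under a set limit, the compound median less 4 SD, cut at about 6% in these data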;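 note: 0% = Hyamine 1622 control at 20 µM and 100% = untreated cell control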
L major viab – Leishmania major promastigote growth inhibition, primary screen; Leishmania major promastigotes, resazurin fluorescence viability; inhibition, % at 10 µM; 200,000 compounds, 9% hits; AID 1063, 2008; in the data active = inhibition above about 50%;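 note: promastigotes grown with compound for 44 hours at 28 °C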
Insulin prom up – insulin promoter activators in MIN6 cells, imaging, high-content screening, mouse beta cells; MIN6 insulin promoter-GFP reporter; hits give high values; z-score at 5 µM; 190,000 compounds, 0.3% hits; AID 1625, 2009;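 active = z-score above 3 at 5 µM with at least 500 cells counted in the well; inconclusive = wells under 500 cells, flagged as cytotoxic or low count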
Starred values were filed as active, the others as inactive; i = inactive; ? = inconclusive; . = no result shown; + = active, no number.

SMILES	Insulin prom inh	PTEN del growth	Autophagy mod	HCT116 bCat-KO	L major viab	Insulin prom up
CN1CCN(C(=O)c2ccc(CN3CCOCC3)cc2)CC1	.	113.7	i	98.8	-5.3	-0.07
Cc1ccc(Cl)cc1NC(=S)N(CCCN1CCN(C)CC1)Cc1cccs1	.	.	i	.	54.0*	0.04
CCC(=O)Nc1ccc(C(=O)NNC(=O)c2ccccc2)cc1	.	.	i	.	-6.1	-0.67
O=c1c2cc(NC(=S)NC3CCN(Cc4ccccc4)CC3)ccc2nc2n1CCCCC2	-6.7	.	i	.	54.3*	-0.04
Cc1ccc(S(=O)(=O)c2c(N)n(Cc3ccco3)c3nc4ccccc4nc23)cc1	-26.7	53.3	i	59.2	74.1*	-1.41
COc1ccccc1NS(=O)(=O)c1ccc(C)c(NC(=O)c2ccc(S(=O)(=O)N3CCCCCC3)cc2)c1	14.3	69.8	i	66.6	96.9*	.
NC(N)=N/N=C/c1ccc(OS(=O)(=O)c2ccccc2)cc1	-28.6	.	i	.	88.1*	-1.45
CC(C)c1cc(NCC2CCCO2)n2c(nc3ccccc32)c1C#N (stereo unspecified)	-78.6	79.3	i	83.0	56.7*	0.46
O=C(Nc1ccc(N2CCCC2)cc1)c1ccc(Br)o1	-84.2	93.3	i	102.6	15.2	-0.69
CN(C)CCCNC(=O)c1cc2sc3ccccc3c2s1	-26.1	.	i	.	91.8*	-0.77
COc1c(C)cccc1C(=O)Nc1ccc(CN2CCOCC2)cc1	-104.8	109.4	i	103.3	98.2*	-0.33
CC1C2Cn3c(nc4ccccc43)C1N(C(C)C)O2 (stereo unspecified)	.	.	.	.	.	-0.49
CC(C)CC(=O)N1CCC(N2CCN(c3ccccc3)CC2)CC1	-10.0	95.7	i	100.3	90.2*	-0.17
C=CCSc1nnc(COc2ccc(=O)n(-c3ccccc3)n2)n1CC	.	.	i	.	-11.8	-0.72
COc1ccc(CNCC(O)COCc2cccs2)cc1 (stereo unspecified)	-29.8	109.8	i	91.1	88.2*	-1.4
COc1ccc(C)cc1NC(=O)NC1CCN(Cc2ccccc2)CC1	42.1	70.7	i	85.5	64.8*	-0.93
COC(=O)c1ccc(NC(=O)C2CCN(C(=O)c3cc(OC)c(OC)c(OC)c3)CC2)cc1	5.6	97.6	i	98.5	-1.4	-0.15
CC(=O)Nc1ccc(S(=O)(=O)N(CC(=O)O)Cc2ccccc2)cc1	0.0	97.4	i	100.6	-7.4	0.46
Cc1nc2c(C#N)c(C)[nH]n2c(=O)c1Cc1ccccc1	-38.5	91.1	i	92.2	87.4*	0.24
CCOC(=O)c1[nH]c(C)c(C(=O)OCC(=O)N2CCCCC2C)c1C (stereo unspecified)	16.7	105.5	i	95.1	1.4	-0.77
O=C(O)CSc1nnc2c(n1)[nH]c1ccccc12	36.4	.	i	.	-8.6	-0.09
Cc1ccc(-n2c(C)cc(C(=O)COC(=O)c3ccc[nH]c3=O)c2C)cc1	7.1	89.5	i	96.7	70.2*	0.37
COC(=O)c1ccc(OCCCCN2CC(C)OC(C)C2)cc1 (stereo unspecified)	.	.	i	.	95.6*	0.51
Cc1ccccc1C(=O)NNC(=O)C(=O)N1CCCCC1	-10.3	99.5	i	93.0	25.9	-0.37
O=C(/C=C/c1ccccc1)N1CCN(CC(O)COc2ccccc2)CC1 (stereo unspecified)	4.5	95.5	i	97.5	78.5*	-0.23
SMILES	Insulin prom inh	PTEN del growth	Autophagy mod	HCT116 bCat-KO	L major viab	Insulin prom up
CCCCN(CCCC)S(=O)(=O)c1c(C)[nH]c(=O)[nH]c1=O	72.7*	.	i	.	-14.0	-0.19
CCC(=O)N1N=C2CC(C)(C)OCC2C1c1ccccc1 (stereo unspecified)	-20.0	97.3	i	93.5	39.2	-0.41
COC(=O)c1ccc(Cn2nnc3c(sc4nc(N5CCOCC5)c5c(c43)CCCC5)c2=O)o1	-21.4	.	i	.	18.1	.
Cc1nc([N+](=O)[O-])c(SCC(N)=O)n1Cc1ccccc1	.	.	i	.	-0.1	-0.36
Nc1ccc(-n2ccnc2)cc1	.	98.8	i	107.4	-6.3	0.53
COc1cccc(NC(=O)c2cc(-c3cccnc3)nc3c(Cl)cccc23)c1	.	73.2	i	71.5	6.0	-0.11
CCCS(=O)(=O)c1nc(S(=O)(=O)c2ccc(C)cc2)c(NCCN2CCOCC2)s1	-34.6	90.3	i	86.2	-4.7	0.32
C/C(Cc1ccccc1)=N\NC(=O)CNC(=O)c1ccccc1Br	-11.1	94.6	i	93.6	61.5*	-0.31
CCOc1ccccc1CN1CCC(CO)(CCOc2ccccc2)CC1	.	.	i	.	41.6	.
O=C1CNC(=O)N1Cc1ccc(Br)cc1	-8.6	94.5	i	100.0	-7.1	1.59
CSc1nn(CCc2ccncc2)c(=S)s1	-41.9	77.6	i	58.8	56.3*	-0.39
CCOc1ccc2[nH]c(=O)c(CN(Cc3cccs3)Cc3nnnn3C(C)(C)CC)cc2c1	.	20.7	i	24.5	58.9*	-1.31
COc1ccc(NC(=S)N2CCN(C/C=C/c3ccccc3)CC2)cc1OC	-42.3	83.8	i	79.1	73.6*	-0.88
CCN(CC)c1ccc(NC(=O)COC(=O)/C=C/c2nc3ccccc3s2)cc1	.	94.5	i	95.1	-3.2	0.06
Cc1ccc(-n2cnc3c(sc4nc(N5CCOCC5)c5c(c43)CCCC5)c2=O)cc1	.	.	.	.	.	-0.35
Cc1ccc2cc3c(N)c(C(=O)Nc4c(C)[nH]c(=O)[nH]c4=O)sc3nc2c1	.	84.6	+	88.1	-3.9	.
COc1cc2oc(-c3ccc(O)cc3)cc(=O)c2c(O)c1OC	.	.	.	.	.	-1.01
O=C(NC(c1ccccc1)c1cc(Cl)c2cccnc2c1O)c1cccnc1 (stereo unspecified)	.	8.5	i	6.4	98.0*	-1.54
CCCn1cc(CN2CCC(Cc3ccccc3)(C(=O)OCC)CC2)c(C)n1	.	.	i	.	19.8	-0.02
O=C1CN(C(=O)c2ccc(Br)o2)C(c2ccccc2)c2cc(F)ccc2N1 (stereo unspecified)	.	70.5	i	81.6	92.4*	-0.25
NC(=NCCc1ccc(Cl)cc1)NS(=O)(=O)c1ccc(F)cc1	.	81.4	i	87.9	1.8	-0.43
O=C(N/N=C/c1ccc2c(c1)OCO2)c1cc(-c2ccncc2)nc2ccccc12	.	21.9	i	23.2	45.6	0.4
CN(C)CCCNC(=O)c1ccc(-c2ccccc2)cc1	.	99.4	i	98.5	85.8*	0.39
Cc1ccc2cccc(S(=O)(=O)Nc3ccc4c(c3)OCO4)c2n1	-90.9	79.9	i	86.8	95.6*	-0.42
